Experimental findings from PubChem BioAssay (Tox21) are described below.

Molecules are shown by their SMILES. Results filed as inconclusive are left out. The source made the active and inactive calls. The call rests on the fitted dose curve.
On the % scale 0 is the no-effect control and ±100 the full control effect; potency means the concentration at half of the fitted maximal effect.

Sequence of 5-hydroxytryptamine receptor 2A (Homo sapiens) (P28223 whole entry, looked up): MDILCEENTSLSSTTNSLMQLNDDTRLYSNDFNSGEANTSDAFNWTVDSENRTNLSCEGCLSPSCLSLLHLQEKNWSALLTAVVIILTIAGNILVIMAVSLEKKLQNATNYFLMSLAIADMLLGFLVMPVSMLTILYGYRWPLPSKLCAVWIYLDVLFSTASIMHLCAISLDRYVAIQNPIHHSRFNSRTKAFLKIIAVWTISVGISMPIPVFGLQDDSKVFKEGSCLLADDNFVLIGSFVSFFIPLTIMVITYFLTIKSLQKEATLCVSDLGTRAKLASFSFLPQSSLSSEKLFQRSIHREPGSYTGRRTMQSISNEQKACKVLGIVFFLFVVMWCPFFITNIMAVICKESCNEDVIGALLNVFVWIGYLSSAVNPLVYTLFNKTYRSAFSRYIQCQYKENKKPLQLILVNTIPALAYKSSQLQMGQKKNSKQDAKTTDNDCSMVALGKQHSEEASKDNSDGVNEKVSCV

This assay has as its target 5-hydroxytryptamine receptor 2A (Homo sapiens) (UniProt P28223). The assay can be described thus: 5-hydroxytryptamine receptor 2A (HTR2A) small molecule antagonists, cell-based qHTS assay (AID 1963586). Further: nearly all actives have a fitted effect of over 45% in size. The following applies: HTR2A-CHO cells, DOI-induced calcium flux, fluorescence; series mostly up to 61.5 µM; activity, negative = inhibition: at the top concentration. From the text:
National Center for Advancing Translational Sciences [NCATS]
Division of Preclinical Innovation [DPI]
U.S. Environmental Protection Agency [EPA]
National Institutes of Environmental Health Sciences [NIEHS]
National Toxicology Program [NTP]
U.S. Food and Drug Administration [FDA]
The HTR2A receptor is a subtype of the 5-HT2 receptor that belongs to the serotonin receptor family and is a G protein-coupled receptor (GPCR). The HTR2A-CHO cell line stably expressing human 5-hydroxytryptamine receptor 2A (HTR2A) can be used for screening antagonists of interactions between 5-HT2 and its ligands. The HTR2A-CHO calcium flux assay is a homogeneous fluorescence-based assay for detecting the intracellular calcium level using FDSS kinetic plate reader system.
Tox21 Assay Protocol Summary:
HTR2A-CHO cells were dispensed at 2000 cells/3uL/well in 1536-well black-clear bottom plates using a Multidrop Dispenser. After the assay plates were incubated at a 37 C/5% CO2 incubator for 18 h, 3 uL of Dye Loading Buffer was transferred to the assay plate by a Flying Reagent Dispenser. The assay plates were incubated at 37 C for 1h. For antagonist mode, 23 nL of compounds dissolved in DMSO, positive controls or DMSO only was transferred to the assay plate by a pin tool. After 5 min incubation at room temperature, 1.5 uL of 4-Iodo-2,5-dimethoxy-alpha-methylbenzeneethanamine hydrochloride (DOI) at 4nM was added to each well. The fluorescence intensity in the plates was measured using FDSS 7000EX kinetic plate reader for 3 min at 1 sec intervals.
(Quantitative high-throughput screening tests each substance at several concentrations.)
For `CN1CCN(C)CC1`, the “activity, negative = inhibition” value is 0.578% (inactive).

Regarding `CCCCCCC(O)CCCCCCCCCCC(=O)O` (stereo not given), the Potency entry is “inactive”.

Turning to `CCCCOC(=O)c1ccccc1C(=O)OCC(CC)CCCC` (stereo not given), the “activity, negative = inhibition” value is -35.6% (inactive).

Consider `CCCCCCCCCCCCCCCC(=O)OC/C=C(C)/C=C/C=C(C)/C=C/C1=C(C)CCCC1(C)C`, for which the “activity, negative = inhibition” value is -6.03% (inactive).

On to `Cn1c(=O)c2c(ncn2CCO)n(C)c1=O`, for which the “activity, negative = inhibition” value is -19.5% [at 28.5 µM] (inactive).

Turning to `Cc1oc(=O)oc1CN1CCN(c2cc3c(cc2F)c(=O)c(C(=O)O)c2n3C(C)S2)CC1` (stereo not given), the “activity, negative = inhibition” value is -21.8% [at 28.5 µM] (inactive).

Take `CC(C)(C)CC(C)(C)c1ccc(O)c(Cc2ccc(Cl)cc2Cl)c1`: the “activity, negative = inhibition” value was 5.37% [at 28.5 µM] (inactive).

For the molecule `O=c1cc(-c2ccccc2)oc2cc(O)cc(O)c12`, the “activity, negative = inhibition” value is -18.8% (inactive).

Take `Cn1cc(C(=O)[C@@H]2CCc3nc[nH]c3C2)c2ccccc21`: the “activity, negative = inhibition” value was -2.36% [at 28.5 µM] (inactive).

As to `NNC(=O)CCCCC(=O)NN`, the “activity, negative = inhibition” value was 4.42% (inactive).

On to `CCCC[N+](C)(CCCC)CCCC`, for which the “activity, negative = inhibition” value was -7.37% (inactive).

As for `C=Cc1ccc(O)c(OC)c1`, the “activity, negative = inhibition” value is -8.78% (inactive).

As for `Cc1c(NC(=O)c2cccnc2)c(=O)n(-c2ccccc2)n1C`, the “activity, negative = inhibition” value was 5.81% [at 28.5 µM] (inactive).

Turning to `COC(=O)[C@]1(C)CCC[C@@]2(C)[C@H]1CC=C1C=C(C(C)C)CC[C@@H]12`, the “activity, negative = inhibition” value is 5.45% (inactive).

For the molecule `CC(C)COC(=O)C(C)C`, the “activity, negative = inhibition” value is 4.8% (inactive).

In the case of `CCOC(=O)CC(=O)c1ccccc1`, the “activity, negative = inhibition” value was 12% (inactive).

Consider `CO/N=C(/C(=O)N[C@@H]1C(=O)N2C(C(=O)[O-])=C(C[n+]3ccn4ncccc43)CS[C@H]12)c1nsc(N)n1`, for which the “activity, negative = inhibition” value is 4.49% [at 28.5 µM] (inactive).

Turning to `O=C1C=CC(=O)N1`, the “activity, negative = inhibition” value is 6.26% (inactive).

With `CCOC(=O)c1ccc(C2CCC(NC[C@H](O)COc3ccc(O)c(NS(C)(=O)=O)c3)CC2)cc1` (stereo not given in full), the “activity, negative = inhibition” value was 15.4% (inactive).

Take `C=CCCCCCCCCCCCCCC`: the activity, negative = inhibition was 4.99% [at 12.7 µM] (inactive).

For `Cc1cc(C)c(/C=C2\C(=O)Nc3ccccc32)[nH]1`, the “activity, negative = inhibition” value was 81.3% [at 28.5 µM] (inactive).

For `c1ccc2occc2c1`, the Potency was 375 nM (active).

Take `CCC(=O)Oc1ccc(/C(CC)=C(\CC)c2ccc(OC(=O)CC)cc2)cc1`: the “activity, negative = inhibition” value was -0.353% (inactive).

Regarding `CC(=O)OC/C=C(/C)CCC=C(C)C`, the “activity, negative = inhibition” value was 1.76% (inactive).

As to `CC(=O)/C(C)=C/C1C(C)=CCCC1(C)C` (stereo not given), the “activity, negative = inhibition” value was -25.4% (inactive).

On to `COc1cc(C(=O)OCCCN2CCCN(CCCOC(=O)c3cc(OC)c(OC)c(OC)c3)CC2)cc(OC)c1OC`, for which the “activity, negative = inhibition” value is -11% [at 28.5 µM] (inactive).

Turning to `C=CCOCC(O)CCl` (stereo not given), the “activity, negative = inhibition” value is -1% (inactive).

Turning to `O=S(=O)(O)c1cc(S(=O)(=O)O)c2ccc3c(S(=O)(=O)O)cc(S(=O)(=O)O)c4ccc1c2c43`, the activity, negative = inhibition is -5.22% [at 12.7 µM] (inactive).

Turning to `C=C(C)C(=O)OCCCCCCCCCCCCCCCCCC`, the activity, negative = inhibition was -3.48% [at 12.7 µM] (inactive).

Consider `Cc1cc2nc(N)sc2cc1C`, for which the “activity, negative = inhibition” value was -3.92% (inactive).

Turning to `CCN(CC)CCNc1ccc(CO)c2sc3ccccc3c(=O)c12`, the “activity, negative = inhibition” value is -34.9% [at 28.5 µM] (inactive).

With `Clc1cc(Cl)c2c(c1)N=C1CCCCCN1C2`, the “activity, negative = inhibition” value is -36.9% [at 28.5 µM] (inactive).

Consider `O=C1CCCCCO1`, for which the “activity, negative = inhibition” value was 3.03% (inactive).

With `Clc1cccc(Cl)n1`, the “activity, negative = inhibition” value was -1.47% (inactive).

Take `NNC(=O)CP(=O)(c1ccccc1)c1ccccc1`: the “activity, negative = inhibition” value is 21.2% [at 28.5 µM] (inactive).

As for `COC(=O)c1cc(Cl)ccc1[N+](=O)[O-]`, the “activity, negative = inhibition” value was -0.925% (inactive).

On to `CC1=C(C(=O)O)N2C(=O)[C@@H](NC(=O)[C@H](N)C3=CCC=CC3)[C@H]2SC1`, for which the “activity, negative = inhibition” value is 15.5% [at 28.5 µM] (inactive).

In the case of `CCO[C@@H]1O[C@H](C(COCc2ccccc2)OCc2ccccc2)[C@H](OCc2ccccc2)[C@H]1O` (stereo not given in full), the “activity, negative = inhibition” value is 1.95% [at 28.5 µM] (inactive).

With `O=S(=O)(O)c1cc(S(=O)(=O)O)c2c(N=Nc3ccccc3)c(O)ccc2c1`, the Potency entry is “inactive”.

For the molecule `CCc1cccc2c(CCO)c[nH]c12`, the “activity, negative = inhibition” value is 6.18% [at 28.5 µM] (inactive).
